# Assay results reported in PubChem BioAssay (NCI).
# Where “and” joins values, the source holds several entries; their conditions need not be identical. Identical values can stand only once. This is part of a sample that, as a whole, favours compounds with a hit. Of some 83,000 tested, about 20% had one in any assay.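 Results are percent growth after 48 hours of single-concentration exposure. 100 means growth as in untreated cells, lower positive values show inhibition; negative values down to -100 show cell death.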 Calls of active or inactive are those of the source. How the source made its calls: active means growth percent below 10; inactive means the rest.
# Legend:
# Test in all cases: NCI-60 one-dose screen, 48 h (100 = growth as untreated, 0 = no growth, -100 = all killed)
# Conditions in all cases: 10 µM unless noted
# HCT-15 colon = test system: HCT-15 colon
# SNB-75 CNS = test system: SNB-75 CNS
# SNB-19 CNS = test system: SNB-19 CNS
# U251 CNS = test system: U251 CNS
# PC-3 prostate = test system: PC-3 prostate
# SK-MEL-5 melanoma = test system: SK-MEL-5 melanoma
# UACC-62 melanoma = test system: UACC-62 melanoma
# LOX IMVI melanoma = test system: LOX IMVI melanoma
# SK-MEL-28 melanoma = test system: SK-MEL-28 melanoma
# SK-MEL-2 melanoma = test system: SK-MEL-2 melanoma
# EKVX NSCLC = test system: EKVX NSCLC
# SN12C renal = test system: SN12C renal
# UO-31 renal = test system: UO-31 renal
# TK-10 renal = test system: TK-10 renal
# ACHN renal = test system: ACHN renal
# CAKI-1 renal = test system: CAKI-1 renal
# A498 renal = test system: A498 renal
# CCRF-CEM leukemia = test system: CCRF-CEM leukemia
# MOLT-4 leukemia = test system: MOLT-4 leukemia
# HT29 colon = test system: HT29 colon
Structure (SMILES),growth (HCT-15 colon),growth (SNB-75 CNS),growth (SNB-19 CNS),growth (U251 CNS),growth (PC-3 prostate),growth (SK-MEL-5 melanoma),growth (UACC-62 melanoma),growth (LOX IMVI melanoma),growth (SK-MEL-28 melanoma),growth (SK-MEL-2 melanoma),growth (EKVX NSCLC),growth (SN12C renal),growth (UO-31 renal),growth (TK-10 renal),growth (ACHN renal),growth (CAKI-1 renal),growth (A498 renal),growth (CCRF-CEM leukemia),growth (MOLT-4 leukemia),growth (HT29 colon)
Nc1nc(N)c2c(n1)NC(c1ccc(Cl)cc1)CC(c1cccc(Nc3ccncc3)c1)=N2 (stereo unspecified),71.5% (inactive),67.2% (inactive),61.8% (inactive),34.6% (inactive),38.2% (inactive),52.1% (inactive),69.2% (inactive),25.4% (inactive),72.2% (inactive),76.3% (inactive),62.1% (inactive),53% (inactive),90.6% (inactive),113% (inactive),73.5% (inactive),73.7% (inactive),81.1% (inactive),32.7% (inactive),38.1% (inactive),–
COc1cc(/C=N/NC(=O)CCN2c3ccccc3Sc3ccccc32)cc(OC)c1OC,96.4% (inactive),91.6% (inactive),90.4% (inactive),97.8% (inactive),61.4% (inactive),76.5% (inactive),62.6% (inactive),79.5% (inactive),–,98.4% (inactive),72.7% (inactive),76.8% (inactive),63.7% (inactive),110% (inactive),76% (inactive),67.1% (inactive),61.1% (inactive),73.9% (inactive),71.5% (inactive),–
CCOC(=O)c1c(-c2ccc(C)cc2)c(C#N)c(=O)n(-c2cccc(C(F)(F)F)c2)c1N,101% (inactive),76.3% (inactive),88.8% (inactive),102% (inactive),–,101% (inactive),–,96.9% (inactive),102% (inactive),116% (inactive),98.8% (inactive),95.1% (inactive),81.6% (inactive),112% (inactive),96.7% (inactive),91.2% (inactive),106% (inactive),101% (inactive),104% (inactive),111% (inactive)
CC(=O)OC[C@]12CCC(C)(C)C=C1[C@H]1CC[C@@H]3[C@@]4(C)CCCNC(C)(C)[C@@H]4CC[C@@]3(C)[C@]1(C)CC2,89.6% (inactive),71.8% (inactive),53.4% (inactive),35.3% (inactive),37% (inactive),9.31% (active),34.4% (inactive),72.5% (inactive),59.1% (inactive),90.7% (inactive),89.5% (inactive),68.8% (inactive),91.5% (inactive),94.9% (inactive),99.3% (inactive),88.9% (inactive),97.9% (inactive),39.3% (inactive),38.8% (inactive),–
C#Cc1cc(C(=O)Nc2ccc(CN3CCN(C)CC3)c(C(F)(F)F)c2)ccc1C,26.3% (inactive),76.3% (inactive),94.9% (inactive),56% (inactive),61.5% (inactive),15.6% (inactive),40.2% (inactive),31.1% (inactive),18.8% (inactive),91.1% (inactive),91.5% (inactive),84.5% (inactive),60.2% (inactive),94.7% (inactive),92.2% (inactive),63.7% (inactive),63.9% (inactive),74.8% (inactive),58.9% (inactive),–
CC(C)(C)c1cc(NC(=O)Nc2ccc(-c3cn4c(n3)sc3cc(OCCN5CCOCC5)ccc34)cc2)no1,23.8% (inactive) and 51.5% (inactive),45.4% (inactive) and -7.53% (active),37.4% (inactive) and 11.4% (inactive),-3.4% (active) and 0.378% (active),–,13.5% (inactive) and 9.61% (active),-53.4% (active) and 5.34% (active),0.319% (active) and 23.4% (inactive),42.9% (inactive) and 33.8% (inactive),10.8% (inactive),47.6% (inactive) and 68.4% (inactive),15.6% (inactive) and 19.3% (inactive),10.7% (inactive) and 28.2% (inactive),24.2% (inactive) and 45% (inactive),12.4% (inactive) and 26.7% (inactive),30.4% (inactive) and 13.4% (inactive),8.16% (active) and 37.7% (inactive),18.7% (inactive) and 20% (inactive),1.69% (active) and 40% (inactive),–
CCCCCO/N=C\c1c2c(O)c3c(O)c(C)c4c(c3c1O)C(=O)C(C)(O/C=C\C(OC)C(C)C(OC(C)=O)C(C)C(O)C(C)C(O)C(C)/C=C\C=C(\C)C(=O)N2)O4 (stereo unspecified),16.1% (inactive),39.3% (inactive),33.5% (inactive),16.8% (inactive),13.1% (inactive),15.3% (inactive),24.1% (inactive),23.2% (inactive),39.5% (inactive),-37.7% (active),27.3% (inactive),27.6% (inactive),17.8% (inactive),38% (inactive),29.6% (inactive),14.9% (inactive),62.9% (inactive),18.6% (inactive),14.4% (inactive),–
CC1=C2[C@@H](CC1)[C@]1(C)O[C@@](C3CC3)(C[C@H]1OC(=O)CO)[C@H]2OC(=O)/C=C/c1ccccc1,97% (inactive),88.2% (inactive),90% (inactive),88.3% (inactive),68% (inactive),92.9% (inactive),73.1% (inactive),84% (inactive),107% (inactive),97.2% (inactive),87.7% (inactive),42.4% (inactive),-26% (active),106% (inactive),9.75% (active),71.4% (inactive),-39.1% (active),90.3% (inactive),77.6% (inactive),–
Cc1cc(N2CCN(CC(=O)Nc3ccc4c(ccn4Cc4ccccc4)c3)CC2)nc(N2CCCCCC2)n1,28.2% (inactive),66.6% (inactive),57.3% (inactive),38.4% (inactive),28.2% (inactive),49.2% (inactive),43.2% (inactive),34.9% (inactive),63.4% (inactive),64% (inactive),57.5% (inactive),54.8% (inactive),-1.98% (active),73.1% (inactive),57.5% (inactive),31.9% (inactive),5.69% (active),46.2% (inactive),44.3% (inactive),–
O=C(CCCOc1ccc(Br)cc1)Nc1ncc(Cc2ccc(F)cc2)s1,38.6% (inactive),55% (inactive),76.5% (inactive),80.4% (inactive),72.9% (inactive),68.8% (inactive),50.2% (inactive),64.6% (inactive),76.8% (inactive),93.3% (inactive),77% (inactive),82.7% (inactive),62.6% (inactive),86.5% (inactive),72.9% (inactive),37% (inactive),76.7% (inactive),64.4% (inactive),73.8% (inactive),–
COc1cc(/C=C2/C=C(c3ccc(C(C)(C)C)cc3)N(CCc3ccc(S(N)(=O)=O)cc3)C2=O)cc(OC)c1OC,30.3% (inactive),65.9% (inactive),69% (inactive),41.7% (inactive),8.07% (active),32.1% (inactive),59% (inactive),42.2% (inactive),61.9% (inactive),79.2% (inactive),51.3% (inactive),64.7% (inactive),37.1% (inactive),82.1% (inactive),49.5% (inactive),71.6% (inactive),82.4% (inactive),29.3% (inactive),16.3% (inactive),–
C[C@@H]1CC[C@@H]2[C@@H]1[C@H](OC(=O)/C=C/c1ccccc1)[C@]1(c3ccccc3)C[C@@H](NC(=O)CO)[C@@]2(C)O1,91.7% (inactive),88% (inactive),96.2% (inactive),88.9% (inactive),78.9% (inactive),97.9% (inactive),71.7% (inactive),96.1% (inactive),103% (inactive),107% (inactive),90.2% (inactive),86.8% (inactive),69.7% (inactive),112% (inactive),79.1% (inactive),70.1% (inactive),-3.59% (active),99.8% (inactive),84% (inactive),–
CN(C)C(=O)c1cc2cnc(Nc3ccc(-c4csc5c(=S)cc(N6CCOCC6)oc45)cc3)nc2n1C1CCCC1,7.32% (active),-37.4% (active),10.6% (inactive),7.08% (active),-4.89% (active),-30.4% (active),-35.8% (active),-39.8% (active),9.77% (active),-24.6% (active),12.1% (inactive),7.93% (active),-4.43% (active),4.82% (active),–,11.7% (inactive),-38.2% (active),1.8% (active),2.85% (active),–
CC(=O)N1N=C(c2ccc(Nc3nc(Nc4ccc(F)cc4)nc(Nc4ccc(F)cc4)n3)cc2)CC1c1ccccc1 (stereo unspecified),89.3% (inactive),80.1% (inactive),77.3% (inactive),85.5% (inactive),70% (inactive),69.6% (inactive),95.4% (inactive),103% (inactive),–,59.9% (inactive),105% (inactive),112% (inactive),80.2% (inactive),97.6% (inactive),84.6% (inactive),114% (inactive),85.5% (inactive),-14.7% (active),70.2% (inactive),–
